# Assay outcomes as filed in PubChem BioAssay.
# Compounds with a hit are over-represented: about 2.6% of the library has one in this group of screens.
# AmpC inh no det = AmpC beta-lactamase inhibition, detergent-free assay; AmpC nitrocefin hydrolysis, absorbance 480 nm, no detergent; Potency, µM (top dose mostly 28.7 µM), inactives show top-dose activity change, negative = inhibition; hit rate 1.8% among 71,000; AID 585; also: % of control where 0% means no effect
# Target sequence (P00811 whole entry, looked up): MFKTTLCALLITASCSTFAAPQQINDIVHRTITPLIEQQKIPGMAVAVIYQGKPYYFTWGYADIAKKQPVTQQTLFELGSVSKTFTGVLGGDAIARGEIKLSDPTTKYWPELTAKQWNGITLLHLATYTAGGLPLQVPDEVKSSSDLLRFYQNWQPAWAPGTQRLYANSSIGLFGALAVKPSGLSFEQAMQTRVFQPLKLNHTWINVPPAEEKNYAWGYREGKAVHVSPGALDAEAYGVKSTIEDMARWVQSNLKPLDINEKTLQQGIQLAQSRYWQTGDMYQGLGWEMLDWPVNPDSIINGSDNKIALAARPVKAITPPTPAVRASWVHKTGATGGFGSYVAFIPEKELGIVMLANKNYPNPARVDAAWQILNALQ
#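 AmpC in 20 mM phosphate buffer pH 7.0 was preincubated 15 min at room temperature with compounds. Nitrocefin (800 uM stock) was then added and hydrolysis followed at 480 nm every 20 s for 4 min.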
# SmPrx2 inh = Schistosoma mansoni Prx2 inhibition; S. mansoni Prx2 activity coupled to TGR/GSH (TGR is thioredoxin glutathione reductase), NADPH fluorescence loss, qHTS; Potency, µM; hit rate 0.07% among 65,000
#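 Purified S. mansoni TGR and Prx2 in pH 7.4 phosphate buffer with EDTA and Tween-20 were preincubated with compounds for 15 min. Further NADPH/GSH was added, then a 2.5 mM H2O2 aliquot initiated turnover, followed kinetically by NADPH fluorescence.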
# AmpC det inh = AmpC beta-lactamase inhibition, detergent assay; P00811; purified AmpC, nitrocefin hydrolysis with detergent; Potency, µM (doses to about 28.7 µM), for the others: at the highest dose activity change, negative = inhibition; hit rate 0.09% among 71,000; AID 584; active = well fitted curve in the direction sought with a large enough effect; inconclusive = small, poorly fitted or top-dose-only effect; also: % is scaled to controls: 0 for no effect and ±100 for the full control effect
#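 E. coli AmpC (5.3 nM) in 20 mM phosphate pH 7.0 with 0.01% Triton X-100, preincubated 15 min RT with compound; nitrocefin (2 uL of 800 uM stock) hydrolysis followed by 480 nm absorbance every 20 s over 4 min.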
# LT uptake inh = blocks cellular internalization of anthrax lethal toxin; Cells, anthrax lethal toxin internalization, FRET ratio (460/530); Potency, µM (highest dose often 40 µM), for the others: at the top dose activity change, negative = inhibition, hits mostly inhibitors; hit rate 0.67% among 70,000; also: % is scaled to controls: 0 for no effect and ±100 for the full control effect; nearly all actives have a fitted effect of over 50% in size
# * marks the source's active call; other numbers are inactive results; ? = inconclusive; . = no result given; + = active, no number; [ ] = dose if it differs, or a comment. Unless noted, calls follow the shape of the full dose curve. Potency is read from the fitted curve at half-maximal effect.
SMILES,AmpC inh no det,SmPrx2 inh,AmpC det inh,LT uptake inh
CCN1CCN(Cc2ccc(NC(=O)Nc3ccccc3)cc2)CC1,1%,>57,3%,?
Cn1cccc1C(=O)NC(=O)COC(=O)c1ccccc1O,-13%,>57,0%,-6%
COc1cccc(-c2cc(C(=O)Nn3cnnc3)c3ccccc3n2)c1,-9%,>57,12%,-5%
N#Cc1c(N)nc(N2CCCC2)c(C#N)c1-c1ccc(Cl)cc1,-16%,>57,4%,1µM*
Cc1nn(-c2ccccn2)c(C)c1Oc1ccccc1O,1%,>57,-1%,3%
CCOc1ccc(Cn2nnc(C(=O)NCCc3ccccc3)c2N)cc1,4µM*[single pt active],>57,10%,-7%
O=[As](O)(O)c1ccc(Cc2ccc([As](=O)(O)O)cc2)cc1,12%[5.75 µM],0.17*,-2%[5.75 µM],?
CCOC(=O)CN1C2=NCCN2c2ccccc21,-6%,>57,-3%,0%
COc1cccc(NC(=O)c2nnn(CCc3ccccc3)c2N)c1,4µM*[single pt active],>57,9%,?
CCOC(=O)N1CCN(c2c(NCCCN(CC)c3cccc(C)c3)c(=O)c2=O)CC1,84%,>57,-3%,1%
Cc1ccc(-c2csc(NC(=O)c3cccc(S(=O)(=O)N4CCN(C)CC4)c3)n2)cc1,134%,>57,11%,-24%
CN(C)c1ccc(C(=O)Nc2nc3c(s2)CCCC3)cc1,4%,>57,-2%,13µM*
COc1cccc(NC2SC(=O)N(c3ccccc3)C2=O)c1 (stereo not drawn),4µM*[single pt active],>57,8%,-18%
CCN1CCN(c2ncc(C(=O)Nc3ccccc3C(=O)OC)c3ccccc23)CC1,132%,>57,-1%,10µM*
COc1cccc(-n2c(Cc3cc(=O)[nH]c(=O)[nH]3)nnc2SCC(=O)NC2CCCCC2)c1,?,>57,16%,1%
CN(Cc1ccco1)c1ncnc2ccc(-c3ccccc3C#N)cc12,72%,>57,8%,?
Cc1cc(NC(=O)c2cc(C)on2)no1,7%,>57,0%,0%
O=C(Nc1cnn(Cc2ccc(F)cc2)c1)c1cc(-c2cccs2)on1,13µM*[single pt active],>57,-3%,0%
COCCCNC(=O)c1ccc(N(C)S(C)(=O)=O)cc1,-7%,>57,-3%,0%
Cn1nc(-c2ccc(Cl)cc2)c2cc(C(=O)NCCCN3CCCC3)sc21,4µM*[single pt active],>57,13%,2µM*
COc1ccccc1Nc1nc(-c2cccs2)cs1,7.9µM*[single pt active],.,-5%,?
O=C(Nc1ccc(Nc2ccccc2)cc1)C1CC1,-23%,>57,2%,4%
Cc1ccc(Nc2nc(N3CCOCC3)c3ccccc3n2)cc1,10%,>57,0%,-14%
CC(C)(C)c1cc(C(=O)/C=C/c2ccc(C(=O)O)cc2)cc(C(C)(C)C)c1,.,.,.,13µM*
COc1cccc(-n2c(Cc3cc(=O)[nH]c(=O)[nH]3)nnc2SCc2cccnc2)c1,4µM*[single pt active],>57,14%,-1%
SMILES,AmpC inh no det,SmPrx2 inh,AmpC det inh,LT uptake inh
Cc1onc(-c2c(Cl)cccc2Cl)c1C(=O)N[C@H]1C(=O)N2[C@H]1SC(C)(C)[C@H]2C(=O)O,0.0016µM*,>57,0.0025µM*,7%[3.58 µM]
CSc1nc(N)nc(SCC(=O)c2ccc(C)cc2)c1C#N,-19%,>57,-1%,?
CC1=C(C(=O)N(C)C)C(c2ccc(Cl)c(Cl)c2)NC(=O)N1 (stereo not drawn),8%,>57,-5%,?
COc1ccc(S(=O)(=O)Cc2ccc(C(=O)N3CCC(C(N)=O)CC3)o2)cc1,6%,>57,5%,9%
CC1(C)S[C@@H]2[C@H](NC(=O)Cc3ccccc3)C(=O)N2[C@@H]1C(=O)O,5%[5.75 µM],>57,-3%[5.75 µM],-1%[8 µM]
NC(=O)CSc1nc(O)cc(=O)n1-c1ccccc1,-15%,>57,-3%,-3%
COc1ccc(-c2cc(CCCC(=O)NCc3ccccn3)no2)cc1,3.2µM*[single pt active],>57,14%,-14%
CCCn1c(Sc2nnnn2-c2ccccc2)n[nH]c1=O,-4%,>57,-1%,-8%
CCCCC(NC(C)=O)c1nc2ccccc2n1CCC (stereo not drawn),33%,>57,-6%,?
CC1CC(C)CN(CCCNC(=O)c2ccc(CS(=O)(=O)Cc3ccccc3F)o2)C1 (stereo not drawn),-6%,>57,8%,-17%
COC(=O)[C@@]1(Cc2ccc(F)cc2)[C@H]2c3cc(C(=O)N4CCCC4)n(CCc4ccccn4)c3C[C@H]2CN1C(=O)c1ccccc1,165%,>57,0%,-15%
O=C(NC1CCCC1)c1ccc(CS(=O)(=O)c2ccc(Br)cc2)o1,4µM*[single pt active],>57,8%,-26%
Cn1nc(-c2ccc(Cl)cc2)c2cc(C(=O)NCCN3CCOCC3)sc21,146%,>57,14%,?
CCCOC(=O)C1C2C=CC3(CN(c4ccc(Cl)c(F)c4)C(=O)C13)O2 (stereo not drawn),?,>57,13%,-15%
COc1cccc(C2=NOC(C(=O)Nc3cc(C)nn3-c3ccccc3)C2)c1OC (stereo not drawn),4µM*[single pt active],>57,11%,?
O=C(Cn1cnnn1)OCC(=O)c1ccc(Cl)s1,13µM*,>57,8%,-6%
CN1CCN(C2=C(Cl)C(=O)N(c3ccc(Cl)c(Cl)c3)C2=O)CC1,-13%,.,-2%,7.9µM*
O=C(CSc1nc2ccccc2s1)c1sc2sc3ccccc3[n+]2c1O,4µM*[single pt active],>57,-7%[5.75 µM],?
Oc1c(Cl)ccc(Cl)c1Cl,-6%,.,7%,0%
CS(=O)(=O)c1sc2nc(-c3cccs3)cc(-c3ccccc3)c2c1N,10µM*[single pt active],>57,-4%,?
Clc1cc(Cl)c(-c2cc(Cl)c(Cl)cc2Cl)cc1Cl,-5%,.,9%,3.2µM*
Nc1ncnc2c1c(-c1ccc(Oc3ccccc3)cc1)cn2C1CCCC1,28%,>57,1%,16µM*
CCOc1ccc2nc(NC(=O)CN3CCC(n4nnc5cc(F)ccc54)CC3)sc2c1,52%,>57,-5%,13µM*
COC(=O)c1nnn(Cc2ccccc2)c1N,-2%,>57,-1%,7%
Clc1cccc(-c2nn3c(-c4ccncc4)nnc3s2)c1,-1%,>57,0%,-10%
Cc1ccc(-c2nnc3n2N=C(c2ccccc2)CS3)cc1,8%,>57,13%,-18%
CCn1cc(C(=O)NCCCN2CC(C)CC(C)C2)c(=O)c2cc(S(=O)(=O)N(C)C)ccc21 (stereo not drawn),3.2µM*[single pt active],>57,13%,-19%
Cc1cccc(N2CCN(C(=O)c3cc4c(=O)n(C)c5ccccc5c4n3C)CC2)c1C,4µM*[single pt active],>57,11%,-18%
CCC(C)NC(=O)c1cn(CC)c2ccc(S(=O)(=O)N(C)C)cc2c1=O (stereo not drawn),86%,>57,8%,5%
